Our source for the log2 fold change values is the supplement of paper PMC10849652.

About 7,900 targets were measured; listed, in parts, are those with a hit and a random draw of the rest. About 0.6% of all pairs of compound and target were hits. A number with no mark means an inactive call.

Chain of UniProt Q14671 (Q14671 whole entry, looked up): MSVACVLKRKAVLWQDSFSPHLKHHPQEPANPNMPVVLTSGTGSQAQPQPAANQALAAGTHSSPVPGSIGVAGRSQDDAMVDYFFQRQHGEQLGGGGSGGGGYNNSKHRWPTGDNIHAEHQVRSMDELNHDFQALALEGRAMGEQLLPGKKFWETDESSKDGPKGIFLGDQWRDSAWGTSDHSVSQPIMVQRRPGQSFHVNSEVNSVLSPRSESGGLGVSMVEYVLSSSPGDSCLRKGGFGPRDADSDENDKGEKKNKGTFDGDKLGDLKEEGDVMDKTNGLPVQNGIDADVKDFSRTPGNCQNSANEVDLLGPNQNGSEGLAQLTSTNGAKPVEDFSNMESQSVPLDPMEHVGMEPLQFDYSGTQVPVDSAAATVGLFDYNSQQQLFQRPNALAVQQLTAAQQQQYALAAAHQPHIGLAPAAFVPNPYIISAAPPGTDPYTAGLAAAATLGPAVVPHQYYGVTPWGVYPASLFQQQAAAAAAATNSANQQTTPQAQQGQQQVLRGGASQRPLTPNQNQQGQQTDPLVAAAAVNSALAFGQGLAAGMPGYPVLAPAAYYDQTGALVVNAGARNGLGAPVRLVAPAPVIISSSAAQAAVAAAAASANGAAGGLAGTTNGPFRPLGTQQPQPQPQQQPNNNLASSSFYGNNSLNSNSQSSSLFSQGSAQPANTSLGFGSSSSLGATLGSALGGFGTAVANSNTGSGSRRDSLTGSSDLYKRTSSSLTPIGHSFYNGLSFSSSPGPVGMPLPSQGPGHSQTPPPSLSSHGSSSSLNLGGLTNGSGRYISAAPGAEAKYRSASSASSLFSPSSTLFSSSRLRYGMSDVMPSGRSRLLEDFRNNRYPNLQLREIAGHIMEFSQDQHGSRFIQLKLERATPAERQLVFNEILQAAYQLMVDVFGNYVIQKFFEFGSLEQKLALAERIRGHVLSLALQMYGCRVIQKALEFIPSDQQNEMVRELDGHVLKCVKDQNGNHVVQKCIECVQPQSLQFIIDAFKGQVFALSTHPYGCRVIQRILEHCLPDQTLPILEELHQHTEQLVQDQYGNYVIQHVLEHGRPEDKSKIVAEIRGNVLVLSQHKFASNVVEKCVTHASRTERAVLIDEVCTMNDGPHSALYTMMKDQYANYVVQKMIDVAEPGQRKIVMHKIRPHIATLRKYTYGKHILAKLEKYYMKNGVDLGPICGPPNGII
Chain of UniProt P0CG38 (P0CG38 whole entry, looked up): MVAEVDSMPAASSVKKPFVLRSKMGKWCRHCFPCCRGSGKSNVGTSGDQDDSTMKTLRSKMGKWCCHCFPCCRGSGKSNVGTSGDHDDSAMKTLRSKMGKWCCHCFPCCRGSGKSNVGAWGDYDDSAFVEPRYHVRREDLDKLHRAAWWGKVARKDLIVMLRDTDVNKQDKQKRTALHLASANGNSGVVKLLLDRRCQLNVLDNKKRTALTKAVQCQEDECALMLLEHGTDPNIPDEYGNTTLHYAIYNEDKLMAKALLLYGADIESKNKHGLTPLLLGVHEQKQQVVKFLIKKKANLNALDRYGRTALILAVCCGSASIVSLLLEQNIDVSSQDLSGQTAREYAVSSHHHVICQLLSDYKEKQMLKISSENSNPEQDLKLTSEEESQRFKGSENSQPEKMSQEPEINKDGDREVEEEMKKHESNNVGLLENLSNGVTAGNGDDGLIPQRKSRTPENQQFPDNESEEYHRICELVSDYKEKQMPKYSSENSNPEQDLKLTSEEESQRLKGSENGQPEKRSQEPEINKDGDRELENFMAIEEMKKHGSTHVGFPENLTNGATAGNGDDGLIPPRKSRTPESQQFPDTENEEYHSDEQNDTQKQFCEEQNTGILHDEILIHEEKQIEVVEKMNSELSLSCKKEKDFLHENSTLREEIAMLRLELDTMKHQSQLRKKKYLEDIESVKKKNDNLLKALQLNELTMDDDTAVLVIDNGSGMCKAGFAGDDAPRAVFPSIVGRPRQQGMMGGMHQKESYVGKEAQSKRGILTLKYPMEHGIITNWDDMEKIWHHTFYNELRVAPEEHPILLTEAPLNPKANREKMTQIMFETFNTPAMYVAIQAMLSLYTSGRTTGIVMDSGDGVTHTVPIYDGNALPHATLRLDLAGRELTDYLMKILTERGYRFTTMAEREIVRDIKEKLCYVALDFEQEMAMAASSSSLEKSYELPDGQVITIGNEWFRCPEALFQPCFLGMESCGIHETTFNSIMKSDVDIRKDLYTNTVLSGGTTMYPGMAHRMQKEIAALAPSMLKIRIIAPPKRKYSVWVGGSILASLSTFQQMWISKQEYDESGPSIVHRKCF
Chain of UniProt Q5JRX3 (Q5JRX3 whole entry, looked up): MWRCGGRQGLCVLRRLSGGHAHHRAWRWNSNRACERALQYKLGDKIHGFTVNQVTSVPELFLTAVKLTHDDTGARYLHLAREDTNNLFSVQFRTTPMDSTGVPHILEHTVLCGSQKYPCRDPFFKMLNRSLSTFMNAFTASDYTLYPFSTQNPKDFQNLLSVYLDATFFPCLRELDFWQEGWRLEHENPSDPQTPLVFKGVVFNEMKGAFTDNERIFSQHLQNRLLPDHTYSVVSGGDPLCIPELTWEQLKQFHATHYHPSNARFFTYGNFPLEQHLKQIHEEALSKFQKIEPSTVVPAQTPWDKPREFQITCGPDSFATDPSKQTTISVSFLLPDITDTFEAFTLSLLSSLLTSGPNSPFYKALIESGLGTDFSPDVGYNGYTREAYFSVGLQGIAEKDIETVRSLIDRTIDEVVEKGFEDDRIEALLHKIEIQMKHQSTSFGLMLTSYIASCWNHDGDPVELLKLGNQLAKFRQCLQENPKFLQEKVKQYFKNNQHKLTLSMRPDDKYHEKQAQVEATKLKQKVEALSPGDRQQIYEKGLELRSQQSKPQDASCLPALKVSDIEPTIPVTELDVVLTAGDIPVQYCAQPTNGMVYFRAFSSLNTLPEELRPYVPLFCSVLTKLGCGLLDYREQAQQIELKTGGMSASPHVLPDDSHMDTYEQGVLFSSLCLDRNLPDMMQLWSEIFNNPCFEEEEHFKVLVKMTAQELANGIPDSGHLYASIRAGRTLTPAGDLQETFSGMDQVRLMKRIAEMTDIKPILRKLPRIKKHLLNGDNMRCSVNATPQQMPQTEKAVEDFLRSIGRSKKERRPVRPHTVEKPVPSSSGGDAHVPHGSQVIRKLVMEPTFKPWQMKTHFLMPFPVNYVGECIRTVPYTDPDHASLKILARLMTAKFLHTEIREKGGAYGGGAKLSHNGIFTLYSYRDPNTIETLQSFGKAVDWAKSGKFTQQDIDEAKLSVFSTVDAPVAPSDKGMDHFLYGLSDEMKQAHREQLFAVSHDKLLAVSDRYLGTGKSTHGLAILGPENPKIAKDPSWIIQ
Chain of UniProt P46020 (P46020 whole entry, looked up): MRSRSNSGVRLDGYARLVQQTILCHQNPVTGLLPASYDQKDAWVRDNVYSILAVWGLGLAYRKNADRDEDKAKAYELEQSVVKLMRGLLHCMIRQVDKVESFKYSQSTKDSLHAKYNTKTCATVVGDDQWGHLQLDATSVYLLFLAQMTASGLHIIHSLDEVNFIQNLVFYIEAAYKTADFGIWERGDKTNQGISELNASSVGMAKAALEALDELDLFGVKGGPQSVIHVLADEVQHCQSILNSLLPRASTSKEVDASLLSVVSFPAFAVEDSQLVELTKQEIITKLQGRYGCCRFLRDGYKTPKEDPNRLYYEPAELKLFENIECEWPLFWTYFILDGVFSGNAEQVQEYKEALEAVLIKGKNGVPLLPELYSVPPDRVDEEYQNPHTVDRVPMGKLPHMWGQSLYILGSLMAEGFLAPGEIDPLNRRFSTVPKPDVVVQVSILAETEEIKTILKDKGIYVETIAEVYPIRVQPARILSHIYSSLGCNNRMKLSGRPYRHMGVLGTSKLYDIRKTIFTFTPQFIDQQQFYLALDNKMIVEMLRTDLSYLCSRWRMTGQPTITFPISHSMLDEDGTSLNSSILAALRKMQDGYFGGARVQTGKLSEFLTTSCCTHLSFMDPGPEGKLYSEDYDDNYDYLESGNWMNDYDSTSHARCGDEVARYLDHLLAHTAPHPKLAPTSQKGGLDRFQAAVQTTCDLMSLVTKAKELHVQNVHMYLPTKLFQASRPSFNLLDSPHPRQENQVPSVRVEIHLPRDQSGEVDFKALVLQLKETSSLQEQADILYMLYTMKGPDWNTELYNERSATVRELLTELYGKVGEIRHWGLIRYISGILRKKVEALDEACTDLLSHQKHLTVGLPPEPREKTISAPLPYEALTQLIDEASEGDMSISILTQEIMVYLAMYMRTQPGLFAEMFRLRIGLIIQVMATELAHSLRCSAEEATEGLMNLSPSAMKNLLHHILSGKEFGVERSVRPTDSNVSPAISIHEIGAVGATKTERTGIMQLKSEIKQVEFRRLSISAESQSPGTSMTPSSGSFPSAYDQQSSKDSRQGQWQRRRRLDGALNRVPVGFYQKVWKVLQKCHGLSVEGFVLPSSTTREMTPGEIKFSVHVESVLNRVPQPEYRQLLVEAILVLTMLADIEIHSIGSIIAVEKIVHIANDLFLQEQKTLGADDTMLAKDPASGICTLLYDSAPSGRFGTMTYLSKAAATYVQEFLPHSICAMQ
Chain of UniProt Q15126 (Q15126 whole entry, looked up): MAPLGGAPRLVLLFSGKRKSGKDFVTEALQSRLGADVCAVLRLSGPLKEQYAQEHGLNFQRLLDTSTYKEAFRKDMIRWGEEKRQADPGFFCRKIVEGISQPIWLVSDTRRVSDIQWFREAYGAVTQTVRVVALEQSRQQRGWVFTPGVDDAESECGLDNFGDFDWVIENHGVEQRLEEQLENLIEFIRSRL
Chain of UniProt P28065 (P28065 whole entry, looked up): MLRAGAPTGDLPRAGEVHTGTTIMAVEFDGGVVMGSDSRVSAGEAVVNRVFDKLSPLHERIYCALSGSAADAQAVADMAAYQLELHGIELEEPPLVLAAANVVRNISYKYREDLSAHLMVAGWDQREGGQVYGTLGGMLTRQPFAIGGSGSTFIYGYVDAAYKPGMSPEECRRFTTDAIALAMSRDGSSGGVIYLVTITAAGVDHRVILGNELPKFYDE

Compound in one experiment: Cc1sc2c(c1C)C(c1ccc(Cl)cc1)=N[C@@H](CC(=O)OC(C)(C)C)c1nnc(C)n1-2
Kind of experiment: log2 fold change, soluble protein after heating vs DMSO (PISA); higher = thermal stabilisation; K562 cells, 10 uM, 30 min; active = over 0.2 and 3.5 SD of the protein, either way, in both replicates (recomputed). In a few lines: (§1)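 Aliquots of K562 cells (2×10^6 cells/mL) treated with 10 μM compound for 30 min were heated for 3 min over 48°C-58°C. After pooling and extraction in PBS with 0.5% NP-40 at 4°C, soluble protein from a 21,000xg, 90 min spin was quantified by TMTpro 16plex LC-MS/MS with channel sums equalised. Thermal stability is expressed against control samples, from duplicates, as a log2 fold change.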
Consider PDE4DIP isoform 4 (UniProt Q5VU43), for which the log2 fold change was -0.023. Still for that read-out and setting: to PEX5 isoform 4 (UniProt P50542) belongs 0.059. Same read-out and setting: the figure for PKM isoform 2 (UniProt P14618) is -0.046. As to PHKA1 (UniProt P46020), the log2 fold change is 0.103. On the same count and under the same terms, to PSMD8 (UniProt K7ERW6) belongs 0.03; to PRR14L (UniProt Q5THK1), 0.042.

Consider PRIM2 (UniProt P49643), for which the log2 fold change is 0.014.

In the case of PPP1R12C (UniProt Q9BZL4), the log2 fold change is 0.053.

PI4K2A (UniProt Q9BTU6): the log2 fold change was -0.004. The same measure, in the same setting: the figure for PRUNE1 (UniProt Q86TP1) is 0; for PSMC3 (UniProt E9PLG2) it is 0.252. Still for that read-out and setting: to PRPF4B (UniProt Q13523) belongs 0.109; to PIAS4 (UniProt Q8N2W9), 0.129; to POTEI (UniProt P0CG38), -0.03. The same measure, in the same setting: to PDPK1 (UniProt O15530) belongs -0.038. For the target PITRM1 isoform 2 (UniProt Q5JRX3), the log2 fold change was -0.083. The same measure, in the same setting: to POLB (UniProt P06746) belongs -0.107; to PSMA3 (UniProt H0YJ03), 0.048.

Consider PCNX1 (UniProt Q96RV3), for which the log2 fold change was -0.122. On the same count and under the same terms, the figure for PMVK (UniProt Q15126) is 0.063; for PUM1 (UniProt Q14671) it is 0.059. Same read-out and setting: to POGZ (UniProt Q7Z3K3) belongs 0.025.

As to POLA1 (UniProt P09884), the log2 fold change is -0.012.

Compound in a further experiment: c1ccc([C@@H]2C[C@H]2NC2CCNCC2)cc1
The experiment is described as above. In a few lines:
as §1
Take PDE4DIP isoform 4 (UniProt Q5VU43): the log2 fold change is -0.011. On the same count and under the same terms, the figure for PEX5 isoform 4 (UniProt P50542) is 0.006. On the same count and under the same terms, to PHKA1 (UniProt P46020) belongs 0.011; to PSMD8 (UniProt K7EK21), 0.188. Consider PDE4DIP (UniProt E9PS60), for which the log2 fold change is -0.069. Same read-out and setting: to PRR14L (UniProt Q5THK1) belongs 0.103. Same read-out and setting: the figure for PCBP2 (UniProt F8VZX2) is 0.019; for PNN (UniProt Q9H307) it is 0.012. The same measure, in the same setting: to PRIM2 (UniProt P49643) belongs -0.092; to PI4K2A (UniProt Q9BTU6), 0.013. Consider PHC3 isoform 7 (UniProt Q8NDX5), for which the log2 fold change was -0.075.

As to PRUNE1 (UniProt Q86TP1), the log2 fold change is -0.007. With PRKD3 (UniProt O94806), the log2 fold change is -0.097. As for PSD3 (UniProt Q9NYI0), the log2 fold change is -0.028. In the case of PRPF4B (UniProt Q13523), the log2 fold change was 0.168. As for POTEI (UniProt P0CG38), the log2 fold change was -0.002. Same read-out and setting: the figure for PSMB9 (UniProt P28065) is -0.203. The same measure, in the same setting: the figure for PDPK1 (UniProt O15530) is -0.018. Still for that read-out and setting: to PITRM1 isoform 2 (UniProt Q5JRX3) belongs 0; to POLB (UniProt P06746), -0.006.

Take PSMA3 (UniProt H0YJ03): the log2 fold change is 0.034. As to PSMC1 (UniProt G3V4X1), the log2 fold change was 0.112. Still for that read-out and setting: to PCF11 (UniProt O94913) belongs 0.006. The same measure, in the same setting: the figure for PMVK (UniProt Q15126) is 0.028; for PUM1 (UniProt Q14671) it is -0.094.

Consider POGZ (UniProt Q7Z3K3), for which the log2 fold change is -0.032. On the same count and under the same terms, to POLA1 (UniProt P09884) belongs 0.
